# According to PubChem BioAssay AID1159580 (chemical genetic matrix, 2015):
# The campaign covered roughly 5,500 compounds. About 2,000 (36%) were called active. About 18% were inconclusive and are not listed. Some of the results follow. A number with no mark means an inactive call. Cut-off read from the data, not from the text of the source: active = normalized growth mostly below about 0.91 (no sharp cut-off); inconclusive = no clear call, values can overlap the other calls; inactive = mostly above about 0.92.
# Assay: chemical genetic growth profiling, strain panel (AID 1159580);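 note: tested at 20 µM; growth read once vehicle control cultures reached saturation at 30 °C; 1 = growth at the plate median or of vehicle wells; lower values mean less growth of the strain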
# Conditions: growth OD
structure (smiles),measurement,setting,value
N[C@H](Cc1cc(I)c(Oc2ccc(O)c(I)c2)c(I)c1)C(=O)O,normalized growth,"S. cerevisiae deletion strains, locus YJR075W, strain HOC1, hits give low values",1
same,normalized growth,"S. cerevisiae deletion strains, locus YKL009W, strain mrt4, hits give low values",1.03
same,normalized growth,"S. cerevisiae deletion strains, locus YKL068W, hits give low values",0.998
same,normalized growth,"S. cerevisiae deletion strains, locus YKL085W, strain MDH1 (second series), hits give low values",0.991
same,normalized growth,"S. cerevisiae deletion strains, locus YKL085W, strain MDH1, hits give low values",0.991
same,normalized growth,"S. cerevisiae deletion strains, locus YKL160W, strain elf1, hits give low values",0.965
same,normalized growth,"S. cerevisiae deletion strains, locus YKL190W, strain CNB1, hits give low values",1.01
same,normalized growth,"S. cerevisiae deletion strains, locus YKR001C, strain vps1, hits give low values",0.862 (active)
same,normalized growth,"S. cerevisiae deletion strains, locus YKR026C, strain gcn3, hits give low values",0.999
same,normalized growth,"S. cerevisiae deletion strains, locus YKR091W, strain srl3, hits give low values",0.998
same,normalized growth,"S. cerevisiae deletion strains, locus YLL001W, strain dnm1, hits give low values",0.989
same,normalized growth,"S. cerevisiae deletion strains, locus YLL026W, hits give low values",1
same,normalized growth,"S. cerevisiae deletion strains, locus YLL041C, strain sdh2, hits give low values",1
same,normalized growth,"S. cerevisiae deletion strains, locus YLR027C, strain aat2, hits give low values",0.968
same,normalized growth,"S. cerevisiae deletion strains, locus YLR039C, strain RIC1, hits give low values",0.964
same,normalized growth,"S. cerevisiae deletion strains, locus YLR058C, strain SHM2, hits give low values",1.01
same,normalized growth,"S. cerevisiae deletion strains, locus YLR102C, strain apc9, hits give low values",0.996
same,normalized growth,"S. cerevisiae deletion strains, locus YLR113W, strain HOG1, hits give low values",1.04
same,normalized growth,"S. cerevisiae deletion strains, locus YLR221C, strain rsa3, hits give low values",0.945
same,normalized growth,"S. cerevisiae deletion strains, locus YLR258W, strain gsy2, hits give low values",0.969
same,normalized growth,"S. cerevisiae deletion strains, locus YLR262C, strain YPT6 (second series), hits give low values",0.938
same,normalized growth,"S. cerevisiae deletion strains, locus YLR262C, strain YPT6, hits give low values",0.953
same,normalized growth,"S. cerevisiae deletion strains, locus YLR268W, strain sec22, hits give low values",0.909
same,normalized growth,"S. cerevisiae deletion strains, locus YLR320W, strain mms22, hits give low values",0.941
same,normalized growth,"S. cerevisiae deletion strains, locus YLR330W, strain CHS5, hits give low values",1.04
same,normalized growth,"S. cerevisiae deletion strains, locus YLR342W, strain FKS1 (second series), hits give low values",0.95
same,normalized growth,"S. cerevisiae deletion strains, locus YLR342W, strain FKS1, hits give low values",0.994
same,normalized growth,"S. cerevisiae deletion strains, locus YLR357W, strain rsc2, hits give low values",1
same,normalized growth,"S. cerevisiae deletion strains, locus YLR370C, strain arc18, hits give low values",0.999
same,normalized growth,"S. cerevisiae deletion strains, locus YLR371W, strain rom2, hits give low values",0.989
same,normalized growth,"S. cerevisiae deletion strains, locus YLR384C, strain iki3, hits give low values",0.993
same,normalized growth,"S. cerevisiae deletion strains, locus YLR418C, strain cdc73, hits give low values",0.77 (active)
same,normalized growth,"S. cerevisiae deletion strains, locus YML016C, strain PPZ1, hits give low values",0.997
same,normalized growth,"S. cerevisiae deletion strains, locus YML032C, strain rad52, hits give low values",0.989
same,normalized growth,"S. cerevisiae deletion strains, locus YML120C, strain ndi1, hits give low values",0.998
same,normalized growth,"S. cerevisiae deletion strains, locus YML124C, strain tub3, hits give low values",0.997
same,normalized growth,"S. cerevisiae deletion strains, locus YMR058W, strain fet3, hits give low values",0.988
same,normalized growth,"S. cerevisiae deletion strains, locus YMR078C, strain ctf18, hits give low values",1.01
same,normalized growth,"S. cerevisiae deletion strains, locus YMR125W, strain sto1, hits give low values",0.989
same,normalized growth,"S. cerevisiae deletion strains, locus YMR129W, hits give low values",0.999
same,normalized growth,"S. cerevisiae deletion strains, locus YMR205C, strain PFK2, hits give low values",0.88
same,normalized growth,"S. cerevisiae deletion strains, locus YMR223W, strain ubp8, hits give low values",0.934
same,normalized growth,"S. cerevisiae deletion strains, locus YMR231W, strain pep5, hits give low values",0.999
same,normalized growth,"S. cerevisiae deletion strains, locus YMR263W, strain SAP30, hits give low values",1
same,normalized growth,"S. cerevisiae deletion strains, locus YMR307W, strain GAS1, hits give low values",0.956
same,normalized growth,"S. cerevisiae deletion strains, locus YNL067W, strain RPL9B, hits give low values",1.01
same,normalized growth,"S. cerevisiae deletion strains, locus YNL071W, strain lat1, hits give low values",0.627 (active)
same,normalized growth,"S. cerevisiae deletion strains, locus YNL128W, strain TEP1, hits give low values",1.01
same,normalized growth,"S. cerevisiae deletion strains, locus YNL153C, strain GIM3, hits give low values",0.998
same,normalized growth,"S. cerevisiae deletion strains, locus YNL183C, strain NPR1, hits give low values",0.977
same,normalized growth,"S. cerevisiae deletion strains, locus YNL209W, strain ssb2, hits give low values",1
same,normalized growth,"S. cerevisiae deletion strains, locus YNL233W, strain BNI4, hits give low values",0.961
same,normalized growth,"S. cerevisiae deletion strains, locus YNL248C, strain rpa49, hits give low values",0.986
same,normalized growth,"S. cerevisiae deletion strains, locus YNL250W, strain rad50, hits give low values",0.988
same,normalized growth,"S. cerevisiae deletion strains, locus YNL271C, strain bni1, hits give low values",0.989
same,normalized growth,"S. cerevisiae deletion strains, locus YNL298W, strain CLA4, hits give low values",1
same,normalized growth,"S. cerevisiae deletion strains, locus YNL307C, strain MCK1, hits give low values",0.613 (active)
same,normalized growth,"S. cerevisiae deletion strains, locus YNL322C, strain KRE1 (second series), hits give low values",1.02
same,normalized growth,"S. cerevisiae deletion strains, locus YNL322C, strain KRE1, hits give low values",1.01
same,normalized growth,"S. cerevisiae deletion strains, locus YNR049C, strain mso1, hits give low values",0.998
same,normalized growth,"S. cerevisiae deletion strains, locus YNR052C, strain pop2, hits give low values",0.999
same,normalized growth,"S. cerevisiae deletion strains, locus YOL006C, strain TOP1, hits give low values",0.942
same,normalized growth,"S. cerevisiae deletion strains, locus YOL012C, strain htz1",0.841
same,normalized growth,"S. cerevisiae deletion strains, locus YOL147C, strain pex11, hits give low values",1
same,normalized growth,"S. cerevisiae deletion strains, locus YOR001W, strain rrp6, hits give low values",1.01
same,normalized growth,"S. cerevisiae deletion strains, locus YOR061W, strain CKA2, hits give low values",0.994
same,normalized growth,"S. cerevisiae deletion strains, locus YOR069W, strain VPS5, hits give low values",1
same,normalized growth,"S. cerevisiae deletion strains, locus YOR070C, strain gyp1, hits give low values",0.992
same,normalized growth,"S. cerevisiae deletion strains, locus YOR080W, strain dia2, hits give low values",0.987
same,normalized growth,"S. cerevisiae deletion strains, locus YOR083W, strain WHI5, hits give low values",0.965
same,normalized growth,"S. cerevisiae deletion strains, locus YOR106W, strain vam3, hits give low values",0.935
same,normalized growth,"S. cerevisiae deletion strains, locus YOR136W, strain idh2, hits give low values",0.97
same,normalized growth,"S. cerevisiae deletion strains, locus YOR144C, strain elg1, hits give low values",0.994
same,normalized growth,"S. cerevisiae deletion strains, locus YOR184W, strain ser1, hits give low values",0.889
same,normalized growth,"S. cerevisiae deletion strains, locus YOR231W, strain MKK1, hits give low values",1.03
same,normalized growth,"S. cerevisiae deletion strains, locus YOR265W, strain rbl2, hits give low values",0.993
same,normalized growth,"S. cerevisiae deletion strains, locus YOR270C, strain vph1, hits give low values",0.953
same,normalized growth,"S. cerevisiae deletion strains, locus YOR290C, strain snf2, hits give low values",0.983
same,normalized growth,"S. cerevisiae deletion strains, locus YOR316C, strain cot1, hits give low values",1
same,normalized growth,"S. cerevisiae deletion strains, locus YPL051W, strain arl3, hits give low values",0.95
same,normalized growth,"S. cerevisiae deletion strains, locus YPL055C, strain LGE1, hits give low values",1
same,normalized growth,"S. cerevisiae deletion strains, locus YPL078C, strain atp4, hits give low values",0.968
same,normalized growth,"S. cerevisiae deletion strains, locus YPL106C, strain sse1, hits give low values",0.96
same,normalized growth,"S. cerevisiae deletion strains, locus YPL240C, strain hsp82, hits give low values",0.982
same,normalized growth,"S. cerevisiae deletion strains, locus YPL241C, strain CIN2, hits give low values",1.01
same,normalized growth,"S. cerevisiae deletion strains, locus YPL256C, strain CLN2, hits give low values",1.05
same,normalized growth,"S. cerevisiae deletion strains, locus YPR119W, strain clb2, hits give low values",0.998
same,normalized growth,"S. cerevisiae deletion strains, locus YPR141C, strain kar3, hits give low values",1.01
same,normalized growth,"S. cerevisiae deletion strains, locus YPR163C, strain tif3, hits give low values",0.909 (active)
same,normalized growth,"S. cerevisiae deletion strains, locus YPR167C, strain met16, hits give low values",1.01
same,normalized growth,"S. cerevisiae deletion strains, strain wtn01, hits give low values",0.955
same,normalized growth,"S. cerevisiae strains, strain wild type, hits give low values",1
